Most compounds without a hit are left out; they make up all but 10% or so of the library.
SARS PLpro yeast: SARS-CoV PLP inhibition in yeast | AID 485353 | 330,000 compounds, 0.19% hits | S. cerevisiae expressing SARS-CoV PLpro, growth rescue | Potency, µM (top dose mostly 32.9 µM), for inactives: top-dose activity, positive = growth rescue, most hits filed as activators; calls by dose curve; note: 0% is about no effect; nearly all actives have a fitted effect of over 55% in size
Pf growth 96h: inhibits malaria parasite growth, 96 h; AID 504834; 320,000 compounds, 6.9% hits; P. falciparum luciferase reporter growth, 96 h; Potency, µM (series often up to 28.7 µM), for inactives: top-dose activity change, negative = inhibition, most hits filed as inhibitors; note: % is set by controls: 0 for no effect and ±100 for the full control effect
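Delayed-death screen, second-generation endpoint: infected erythrocytes, 2% hematocrit, 0.05% parasitemia final; 96 hours at 37 C, 5% CO2; luciferase detection reagent; luminescence decrease equals reduced growth.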
NS1 function inh: influenza NS1 inhibition. AID 2326. Potency, µM (top dose mostly 46.1 µM), for the others: at the highest dose activity, positive = more growth. 270,000 compounds, 0.4% hits; calls by dose curve; note: actives are rising curves; nearly all actives have a fitted effect of over 50% in size
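S. cerevisiae expressing influenza A NS1, grown in glucose, washed, then diluted 1:100 into pH 6.0 -URA galactose medium with 23 nl compound. Growth recovery read as OD600; NS1-free strain serves as control.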
Pf growth 48h: inhibits P. falciparum growth in the first generation, 48 h. P. falciparum luciferase growth in erythrocytes, 48 h. Potency, µM (titrated, usually from 28.7 µM), for inactives: at the top dose activity change, negative = inhibition, actives largely listed as inhibitors. 310,000 compounds, 5.9% hits; note: % is set by controls: 0 for no effect and ±100 for the full control effect
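Compounds are pin-transferred into medium, infected erythrocytes (2% hematocrit, 0.1% parasitemia final) are added, and plates sit one parasite generation at 37 C in 5% CO2. Detection reagent is then added and luminescence measured.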
Numbers without * were called inactive. Unless noted, calls come from the whole dose curve; as a rule, active = well fitted inhibition curve with a large enough effect; inconclusive = small, poorly fitted or top-dose-only effect, or another doubt; inactive = no such curve, though single readings can be large or run the other way. Potency is the fitted concentration of half-maximal effect.

Screening COc1ccc(CNC(=O)C2CCCN(c3ncnc4c3nc3n4CCCCC3)C2)cc1 (stereo not drawn) returned SARS PLpro yeast -2%, Pf growth 96h inconclusive, NS1 function inh 3% and Pf growth 48h -13%.
`CC1=C(C(=O)N2CCOCC2)C(c2ccc(OC(F)F)cc2)NC(=S)N1c1ccccc1` (stereo not drawn) gave SARS PLpro yeast -1%, Pf growth 96h -26%, NS1 function inh -3% and Pf growth 48h -3%.
CCOC(=O)N1CCN(C(=O)C2CCCN(S(=O)(=O)c3c(C)cc(C)cc3C)C2)CC1 (stereo not drawn) was read as SARS PLpro yeast 2%, Pf growth 96h 10µM*, NS1 function inh -9% and Pf growth 48h inconclusive.
Screening O=C(O)[C@@H]1CCCN1C(=O)c1ccccc1N1C(=O)[C@@H]2Cc3c([nH]c4ccccc34)C(c3cccc(Cl)c3)N2C1=O (stereo partly drawn) returned SARS PLpro yeast 4%, Pf growth 96h 10µM*, NS1 function inh inconclusive and Pf growth 48h inconclusive.
O=C(CC1CCCC1)NNC(=O)c1ccc(Br)cc1 was read as SARS PLpro yeast -7%, Pf growth 96h 92% and Pf growth 48h 93%.
Screening CCn1c(SCC(=O)Nc2cccc(C)c2)nc2c(c1=O)SC(C)C2 (stereo not drawn) returned SARS PLpro yeast -8%, Pf growth 96h 13µM*, NS1 function inh -121% and Pf growth 48h inconclusive.
`COc1cc(/C=C/C(=O)OCc2csc(CC(=O)Nc3ccc(C)cc3)n2)ccc1OCC#N` gave SARS PLpro yeast 2%, Pf growth 96h 13µM* and Pf growth 48h inconclusive.
Cc1ccc([N+](=O)[O-])cc1N=C1C(=O)Nc2ccccc21 was read as SARS PLpro yeast 1%, Pf growth 96h -2%, NS1 function inh -1% and Pf growth 48h 10%.
Cc1ccnc2c1ccc1ccccc12 was read as SARS PLpro yeast 4%, Pf growth 96h -24%, NS1 function inh -10% and Pf growth 48h 11%.
CCCN1CCN(C(=O)C2CCCN(c3ncnc4c3nc3n4CCCCC3)C2)CC1 (stereo not drawn) was read as SARS PLpro yeast 3%, Pf growth 96h -5%, NS1 function inh 4% and Pf growth 48h inconclusive.
`COc1ccc(-n2nc3c(c2NC(=O)C2CCCC2)CS(=O)(=O)C3)cc1` gave SARS PLpro yeast 1%, Pf growth 96h 1%, NS1 function inh 12% and Pf growth 48h inconclusive.
Cc1nn2c(-c3ccc(S(=O)(=O)N4CCN(C)CC4)o3)nnc2c2ccccc12 was read as SARS PLpro yeast -2%, Pf growth 96h -28%, NS1 function inh 7% and Pf growth 48h inconclusive.
Screening CC(C)(C)c1ccc(C(=O)N2CCCN(c3ccc([N+](=O)[O-])cn3)CC2)cc1 returned SARS PLpro yeast 1%, Pf growth 96h 12µM*, NS1 function inh -5% and Pf growth 48h inconclusive.
For Cc1ccc(S(=O)(=O)N2CCOCC2)cc1NC(=O)CSc1nnc(C2CC2)n1C1CC1 the results were SARS PLpro yeast -10%, Pf growth 96h -14% and Pf growth 48h -2%.
`COc1ccc(/C=N/Nc2nc(-c3cccnc3)nc3ccccc23)cc1OC` gave SARS PLpro yeast -2%, Pf growth 96h inconclusive, NS1 function inh 11% and Pf growth 48h 6.6µM*.
For Cc1cccc(S(=O)(=O)c2c(N)n(-c3ccccc3)c3nc4ccccc4nc23)c1 the results were SARS PLpro yeast 26%, Pf growth 96h 9.3µM*, NS1 function inh 19% and Pf growth 48h inconclusive.
For COc1ccc(CC(=O)Nc2c(C(N)=O)oc3ccccc23)cc1OC the results were Pf growth 96h -1%, NS1 function inh 0% and Pf growth 48h -8%.
N/C(=N\OC(=O)c1cccc(Br)c1)c1ccc(Br)cc1 was read as SARS PLpro yeast -6%, Pf growth 96h 1.9µM*, NS1 function inh -8% and Pf growth 48h 48%.
FC(F)(F)c1cc(CO[C@H]2CCCN[C@H]2c2ccccc2)cc(C(F)(F)F)c1 was read as NS1 function inh -37%.
For O=C(C1=C[C@H](c2ccc(Br)cc2)C[C@H](OCCCCO)O1)N1CCN(Cc2ccccc2)CC1 the results were SARS PLpro yeast 0%, Pf growth 96h inconclusive, NS1 function inh -6% and Pf growth 48h inconclusive.
CC(C)Cn1c(-c2ccco2)csc1=Nc1cccnc1 was read as SARS PLpro yeast -1%, Pf growth 96h inconclusive, NS1 function inh -12% and Pf growth 48h 15µM*.
